# Compound activity (PubChem BioAssay)
# The sample as a whole holds a higher share of hits than the screen did.
# ER stress death: ER stress cell death inhibition; AID 1010; CSM14.1 thapsigargin ER stress survival, ATP luminescence; 48,000 compounds, 0.33% hits; relative survival (cellular ATP), % at 15 µg/mL (by protocol);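 active = survival measured by cellular ATP above 50% at 15 µg/ml in the first screen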;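 note: cell death triggered by about 15 µM thapsigargin; ATP read 24 h after thapsigargin was added; plate controls were thapsigargin with DMSO for no effect and DMSO without thapsigargin for full effect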
# Numbers without * were called inactive.
SMILES,ER stress death
CCN(CC)CCC(=O)c1ccc(O)cc1,-21.1
O=C1C=C/C(=N\S(=O)(=O)c2cccc([N+](=O)[O-])c2)c2ccccc21,-5.4
Cc1ccc(C2(c3ccc(C)cc3)CC2C(=O)Nc2cccnc2)cc1 (stereo not given),78.5*
COc1cc(C2/C(=C(\O)c3ccc(Cl)cc3)C(=O)C(=O)N2c2cccnc2)ccc1O (stereo not given),3.2
COc1ccc(Cl)cc1NS(=O)(=O)c1c(C)cc(C)cc1C,14.6
O=C(NCCNC(=O)c1cccs1)c1cccs1,3.7
CCOc1cc(C2C(C(=O)OCC3CCCO3)=C(C)NC3=C2C(=O)CCC3)cc([N+](=O)[O-])c1O (stereo not given),-3.4
COc1ccc(C2CC(=O)C3=C(C2)Nc2ccccc2NC3c2ccncc2)cc1OC (stereo not given),6.1
COc1ccccc1CNC(=O)c1ccc(F)cc1,100.5*
COc1cc(C=C2C(=O)NC(=S)NC2=O)ccc1OS(=O)(=O)c1ccccc1,-1.0
Cc1ccc(C(=O)N/C(=C\c2cccc([N+](=O)[O-])c2)C(=O)Nc2ccc(C)cc2C)cc1,7.2
COc1cccc(CNc2ccc3c(c2)ncn3-c2ccccc2)c1OC,89.4*
COc1ccc(C2Nc3ccccc3NC3=C2C(=O)CC(c2ccccc2)C3)cc1OC (stereo not given),6.9
COc1ccc(C2CC(=O)C3=C(C2)Nc2ccccc2NC3c2ccc(OC(C)=O)c(OC)c2)cc1OC (stereo not given),3.0
COc1ccc(C2CC(=O)C3=C(C2)Nc2ccccc2NC3c2ccc(OCc3ccccc3)c(OC)c2)cc1OC (stereo not given),125.1*
CCc1cc2c(N3CCN(Cc4ccc(Cl)cc4Cl)CC3)ncnc2s1,98.3*
O=C(N/N=C\c1ccccc1)c1cncc(Br)c1,-4.0
CCn1c2ccccc2c2cc(C3C(C(=O)OCC4CCCO4)=C(C)NC4=C3C(=O)CCC4)ccc21 (stereo not given),96.3*
CCCCOc1ccccc1C1Nc2ccccc2NC2=C1C(=O)CC(c1ccccc1)C2 (stereo not given),52.9*
COc1ccc(C(=O)Nc2ccc(C)cc2C)cc1OC,1.3
Cc1ccc(C(=O)N/C(=C/c2cccs2)c2nc3ccccc3[nH]2)cc1,61.5*
Cc1ccc(C2(c3ccc(C)cc3)CC2C(=O)Nc2ccccc2)cc1 (stereo not given),5.9
Oc1[nH]c2ccccc2c1N=NC(=S)N1CCCC1,-6.1
O=C1N/C(=N/S(=O)(=O)c2ccccc2)S/C1=C\c1cccnc1,10.6
CC(NC(=O)c1ccccc1)C12CC3CC(CC(C3)C1)C2 (stereo not given),0.7
SMILES,ER stress death
CCOC(=O)C1=C(O)/C(=C/c2ccc([N+](=O)[O-])cc2)SC1=Nc1ccc(C)cc1,7.9
COC(=O)C1=C(C)NC2=C(C(=O)CC(c3ccccc3)C2)C1c1ccc(Cl)cc1 (stereo not given),0.0
COc1ccc(C2CC(=O)C3=C(C2)Nc2ccccc2NC3c2cccc3ccccc23)cc1OC (stereo not given),-0.6
CCc1ccc(N2CC(C(=O)Nc3ccc(I)cc3)CC2=O)cc1 (stereo not given),2.6
COc1ccc(CNc2ccc(C)c(C)c2)c(OC)c1C,-4.5
O=C1CC(c2ccccc2)CC2=C1C(c1ccc(OCc3ccccc3)cc1)Nc1ccccc1N2 (stereo not given),-1.2
CCCCNCCCCCOc1cccc(OC)c1,-13.2
Cc1ccc(Cl)cc1NC(=O)CSC(N)=O,7.7
CCOC(=O)c1c(NC(=O)CN2C(=O)c3ccccc3C2=O)sc2c1CCCC2,18.6
CCc1ccc(-c2nc(-c3ccccn3)no2)cc1,-9.2
COc1cc(/C=C2/SC(=S)N(Cc3ccccc3)C2=O)ccc1OCC#N,2.4
COc1ccc(C2CC(=O)C3=C(C2)Nc2ccccc2NC3c2cc(Br)ccc2OC)cc1OC (stereo not given),111.8*
COC(=O)CCC(=O)Nc1ccc(C)cc1C,1.9
COc1ccc(-c2cc(/N=C/C(C(C)=O)=C(\C)O)n(-c3ccccc3)n2)cc1,9.2
Cc1cc(OCC(=O)Nc2cc(Cl)ccc2C)ccc1Cl,1.9
CC(C)Nc1nc(-c2ccc(Cl)cc2Cl)nc2ccccc12,1.0
COc1nccc(Nc2ccccc2)c1C#N,2.0
C=COCCNC(=O)C(=O)Nc1ccccc1C,12.0
COc1ccc(CNc2ccc3c(c2)ncn3C)cc1,-0.5
CCOc1ccc(NC(=O)c2ccccc2C(F)(F)F)cc1,5.6
N#C/C(=C/c1ccc(-c2ccccc2)cc1)c1nc(-c2ccc(Cl)cc2)cs1,-14.6
N#C/C(=C\c1ccc(-c2ccc(Cl)c(C(=O)O)c2)o1)C(=O)NCC1CCCO1 (stereo not given),11.5
COc1ccc(C2CC(=O)C3=C(C2)Nc2ccccc2NC3c2ccccc2Br)cc1OC (stereo not given),5.0
